# Laboratory results from publication PMC11062922 (Nature Chemical Biology, 2023).
# Read-outs that look alike come from different tables or passages of the source.
# Tests used:
# Parameters in all cases: species or system human, MV4-11 + K-562 + COLO205 + SK-N-BE2 + OVCAR-8
# [1] = system: CSNK1A1; conditions: read-out: apparent Kd, n = 1
# [2] = system: CSNK1D; conditions: read-out: apparent Kd, n = 1
# [3] = system: PIK3CA; conditions: read-out: apparent Kd, compound concentrations: 100 nM and 1000 nM (sheet 'Samples'), n = 1
# [4] = system: TNIK; conditions: read-out: apparent Kd, compound concentrations: 100 nM and 1000 nM (sheet 'Samples'), n = 1
# [5] = system: MTOR; conditions: read-out: apparent Kd, n = 1
# [6] = system: PIK3C2A; conditions: read-out: apparent Kd, compound concentrations: 100 nM and 1000 nM (sheet 'Samples'), n = 1
# [7] = system: ERCC2; conditions: read-out: apparent Kd, compound concentrations: 100 nM and 1000 nM (sheet 'Samples'), n = 1
# [8] = system: PTK2B; conditions: read-out: apparent Kd, compound concentrations: 100 nM and 1000 nM (sheet 'Samples'), n = 1
# [9] = system: PTK2; conditions: read-out: apparent Kd, compound concentrations: 100 nM and 1000 nM (sheet 'Samples'), n = 1
# [10] = system: TEC; conditions: read-out: apparent Kd, n = 1
# [11] = system: BRAF; conditions: read-out: apparent Kd, compound concentrations: 100 nM and 1000 nM (sheet 'Samples'), n = 1
# [12] = system: CDK2; conditions: read-out: apparent Kd, compound concentrations: 100 nM and 1000 nM (sheet 'Samples'), n = 1
# [13] = system: CDK5; conditions: read-out: apparent Kd, compound concentrations: 100 nM and 1000 nM (sheet 'Samples'), n = 1
# [14] = system: LIMK2; conditions: read-out: apparent Kd, compound concentrations: 100 nM and 1000 nM (sheet 'Samples'), n = 1
# [15] = system: STK16; conditions: read-out: apparent Kd, compound concentrations: 100 nM and 1000 nM (sheet 'Samples'), n = 1
# [16] = system: MAPK8; conditions: read-out: apparent Kd, n = 1
# [17] = system: ADRBK1; conditions: read-out: apparent Kd, n = 1
# [18] = system: STK3; conditions: read-out: apparent Kd; compound concentrations:100 nM and 1000 nM (sheet 'Samples'); n = 1
# [19] = system: ADCK1; conditions: read-out: apparent Kd; compound concentrations: 100 nM and 1000 nM (sheet 'Samples'), CATDS: 3.1344375728913298E-2; n = 1
# [20] = system: CDK1; conditions: read-out: apparent Kd, compound concentrations: 100 nM and 1000 nM (sheet 'Samples'), n = 1
# [21] = compound concentrations:100 nM and 1000 nM (sheet 'Samples')
smiles,measurement,setting,value
COc1ccc(Nc2nccc(N3CCC(NC(=O)Nc4ccc5c(c4)OCO5)C3)n2)cc1 (centres unmarked) [GSK1379745A],potency estimated from few doses,"[1]; compound concentrations: 100 nM and 1000 nM (sheet 'Samples'), CATDS: 4.3569659230054097E-2",1260 nM
same,potency estimated from few doses,"[2]; compound concentrations: 100 nM and 1000 nM (sheet 'Samples'), CATDS: 3.4846409929325597E-2",2080 nM
O=C1N=C(NCc2ccccc2Cl)S/C1=C\c1ccc2ncccc2c1 [RO4506917-000],potency estimated from few doses,[3]; CATDS: 0.16964202934765399,283 nM
COc1cc(Nc2ccnc3cc(-c4ccncc4)ccc23)cc(OC)c1OC.Cl [GW494610A],potency estimated from few doses,[4]; CATDS: 2.73925679017063E-2,689 nM
O=C1N=C(NCCc2cccc(Cl)c2)S/C1=C\c1ccc2ncccc2c1 [RO4509201-000],potency estimated from few doses,[3]; CATDS: 0.11246138422507899,274 nM
O=C1N=C(NCCc2ccccc2F)S/C1=C\c1ccc2ncccc2c1 [RO4498483-000],potency estimated from few doses,[3]; CATDS: 0.16167463298299301,268 nM
CS(=O)(=O)CCNCc1ccc(-c2ccc3ncnc(Nc4ccc(OCc5cccc(F)c5)c(C(F)(F)F)c4)c3c2)o1 [GW576484X],potency estimated from few doses,"[5]; compound concentrations: 100 nM and 1000 nM (sheet 'Samples'), CATDS: 9.7740197678702595E-2",599 nM
same,potency estimated from few doses,[6]; CATDS: 5.2836581053762099E-2,1740 nM
Cl.Oc1cccc(Nc2ccnc3cc(-c4ccncc4)ccc23)c1 [GW494601A],potency estimated from few doses,[4]; CATDS: 2.0441514499226199E-2,1280 nM
Cc1cccc(Nc2nc(NCCN)ncc2C(N)=O)c1 [GSK1292139B],potency estimated from few doses,[4]; CATDS: 7.7542557386304695E-2,1140 nM
O=C1N=C(NCc2cccs2)SC1Cc1ccc2ncccc2c1 (centres unmarked) [RO4629078-000],potency estimated from few doses,[7]; CATDS: 9.4373206529466905E-3,778 nM
same,potency estimated from few doses,"[5]; compound concentrations: 100 nM and 1000 nM (sheet 'Samples'), CATDS: 1.0012071697909601E-2",667 nM
same,potency estimated from few doses,[8]; CATDS: 1.78994015869859E-2,211 nM
same,potency estimated from few doses,[9]; CATDS: 1.61758600761754E-2,250 nM
same,potency estimated from few doses,"[10]; compound concentrations: 100 nM and 1000 nM (sheet 'Samples'), CATDS: 8.6375652210939294E-3",1000 nM
Cl.O=C1N=C(NCc2ccccn2)S/C1=C\c1ccc2ncccc2c1 [RO4874953-001],potency estimated from few doses,[7]; CATDS: 7.2588346323970404E-2,1850 nM
CC(C)c1nc(-c2cccc(NS(=O)(=O)c3ccccc3)c2)c(-c2ccnc(Nc3ccc4c(c3)CN(C)CC4)n2)s1 [GSK1649598A],potency estimated from few doses,[11]; CATDS: 1.66184718911398E-2,621 nM
same,potency estimated from few doses,[12]; CATDS: 1.6681675288379799E-2,614 nM
same,potency estimated from few doses,[13]; CATDS: 2.0487115884267999E-2,353 nM
same,potency estimated from few doses,[14]; CATDS: 3.5211660098846E-2,116 nM
same,potency estimated from few doses,[4]; CATDS: 1.2157872123198099E-2,2170 nM
Cc1ccc(O)cc1Nc1ccnc2cc(-c3ccc(CN4CCCCC4)o3)ccc12 [GW557777X],potency estimated from few doses,"[10]; compound concentrations: 100 nM and 1000 nM (sheet 'Samples'), CATDS: 1.34758228974899E-2",1040 nM
O=C1N=C(NCCc2ccccn2)S/C1=C\c1ccc2ncccc2c1 [RO4508346-000],potency estimated from few doses,[15]; CATDS: 6.4775104376565806E-2,2150 nM
Cc1cccc(-c2cc(-c3c[nH]nc3-c3ccccn3)ccn2)c1 [GW679395X],potency estimated from few doses,[1]; [21],1810 nM
same,potency estimated from few doses,[16]; [21],1610 nM
same,potency estimated from few doses,[5]; [21],501 nM
same,potency estimated from few doses,[10]; [21],1320 nM
CS(=O)(=O)Cc1ccc(Nc2nccc(-c3c(-c4cccc(NC(=O)C5CCCCC5)c4)nn4ncccc34)n2)cc1 [GSK350559A],potency estimated from few doses,[17]; [21],1690 nM
same,potency estimated from few doses,[18],1920 nM
Nc1nc(-c2cccnc2)c(-c2ccnc3ccccc23)s1 [GW684083X],potency estimated from few doses,[2]; [21],2190 nM
CN1C(=O)c2ccccc2N(C)c2nc(Nc3cnn(C4CCNCC4)c3)ncc21 [XMD-17-51],potency estimated from few doses,[7]; CATDS: 1.6840556785817699E-2,788 nM
same,potency estimated from few doses,[15]; CATDS: 1.46632885257346E-2,1360 nM
COc1cccc(-n2ncc3c(N/N=C/c4ccc(C(=O)NCCN(C)C)cc4)ncnc32)c1.Cl [GW784307A],potency estimated from few doses,[19],900 nM
Cl.Cl.Cl.c1ccc(Oc2ccc(Nc3ccnc4cc(-c5ccc(CN6CCNCC6)o5)ccc34)cc2)nc1.c1ccc(Oc2ccc(Nc3ccnc4cc(-c5ccc(CN6CCNCC6)o5)ccc34)cc2)nc1 [GW567142A],potency estimated from few doses,[6]; CATDS: 1.69384830257906E-2,2080 nM
same,potency estimated from few doses,"[10]; compound concentrations: 100 nM and 1000 nM (sheet 'Samples'), CATDS: 1.92615538801734E-2",1300 nM
same,potency estimated from few doses,[4]; CATDS: 1.6971599300490501E-2,2060 nM
CNC(=O)c1ccccc1Nc1nc(Nc2cccc(CS(C)(=O)=O)c2)ncc1C.O=CO [GSK1520489A],potency estimated from few doses,"[16]; compound concentrations: 100 nM and 1000 nM (sheet 'Samples'), CATDS: 1.2501380881005299E-2",517 nM
same,potency estimated from few doses,[8]; CATDS: 2.8071916989063601E-2,65.5 nM
same,potency estimated from few doses,[9]; CATDS: 4.2767285410469903E-2,30.2 nM
same,potency estimated from few doses,[15]; CATDS: 2.3983880535388601E-2,91.1 nM
same,potency estimated from few doses,"[10]; compound concentrations: 100 nM and 1000 nM (sheet 'Samples'), CATDS: 7.2078436601234794E-2",13.5 nM
CC(C)c1nc(-c2cccc(NS(=O)(=O)c3c(F)cccc3F)c2)c(-c2ccnc(Nc3ccc(N4CCOCC4)nc3)n2)s1.Cl [GSK1723980B],potency estimated from few doses,[11]; CATDS: 2.6842704761094599E-2,243 nM
same,potency estimated from few doses,[20]; CATDS: 1.4820123571840101E-2,1580 nM
same,potency estimated from few doses,[12]; CATDS: 1.87425082345213E-2,614 nM
same,potency estimated from few doses,[13]; CATDS: 2.2922403030908301E-2,350 nM
same,potency estimated from few doses,[14]; CATDS: 2.58899611952562E-2,263 nM
CC(C)c1nc(-c2cccc(NS(=O)(=O)c3c(F)cccc3F)c2F)c(-c2ccnc(Nc3ccc(N4CCOCC4)nc3)n2)s1 [GSK2008607A],potency estimated from few doses,[11]; CATDS: 1.89965490605935E-2,1670 nM
same,potency estimated from few doses,[20]; CATDS: 1.7444638533949799E-2,2410 nM
same,potency estimated from few doses,[12]; CATDS: 2.0277618916634502E-2,1320 nM
same,potency estimated from few doses,[13]; CATDS: 2.5832908266049601E-2,668 nM
same,potency estimated from few doses,[14]; CATDS: 2.06856155254838E-2,1240 nM
CN(C)Cc1ccc(-c2ccc3c(Nc4ccc(Oc5ccccn5)cc4)ccnc3c2)o1 [GW567148X],potency estimated from few doses,[7]; CATDS: 2.5327932043398099E-2,534 nM
same,potency estimated from few doses,[8]; CATDS: 2.12691468378991E-2,830 nM
same,potency estimated from few doses,[9]; CATDS: 2.1089063317390098E-2,850 nM
CC(=O)N1CCN(c2ccc(Nc3nccc(-c4sc(C(C)C)nc4-c4cccc(NS(=O)(=O)c5ccccc5)c4)n3)cn2)CC1 [GSK1645872A],potency estimated from few doses,"[17]; compound concentrations: 100 nM and 1000 nM (sheet 'Samples'), CATDS: 2.7359704437324502E-2",943 nM
same,potency estimated from few doses,[11]; CATDS: 3.03150696001999E-2,721 nM
same,potency estimated from few doses,[12]; CATDS: 2.76064563935246E-2,919 nM
same,potency estimated from few doses,[13]; CATDS: 3.88696390995786E-2,420 nM
same,potency estimated from few doses,[14]; CATDS: 4.5143474402307197E-2,319 nM
